Experimental data: paper PMC5540273 (PLoS ONE, 2017)

Key:
Conditions in all cases: concentration: 1 μM, replicates: in singlicate; n = 1
BMX = test system: BMX
BRAF = test system: BRAF
BRK = test system: T1, BRK
T1 construct: gene PTK6

BRSK1 = test system: BRSK1
BRSK2 = test system: BRSK2
BTK = test system: BTK
BUB1 = test system: BUB1
CAMK1B = test system: CAMK1B
CAMK1D = test system: CAMK1D
CAMK1G = test system: CAMK1G
CAMK1 = test system: CAMK1
CAMK2A = test system: CAMK2A
CAMK2B = test system: CAMK2B
CAMK2D = test system: CAMK2D
CAMK2G = test system: CAMK2G
CAMK4 = test system: CAMK4
CAMKK1 = test system: CAMKK1
CAMKK2 = test system: CAMKK2
CASK = test system: CASK
CDC2L1 = test system: T2, CDC2L1
T2 construct: gene CDK11B
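Further: KINOMEscan kinase panel screen.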

Row | Compound | %Inh (BMX) [%] | %Inh (BRAF) [%] | %Inh (BRK) [%] | %Inh (BRSK1) [%] | %Inh (BRSK2) [%] | %Inh (BTK) [%] | %Inh (BUB1) [%] | %Inh (CAMK1B) [%] | %Inh (CAMK1D) [%] | %Inh (CAMK1G) [%] | %Inh (CAMK1) [%] | %Inh (CAMK2A) [%] | %Inh (CAMK2B) [%] | %Inh (CAMK2D) [%] | %Inh (CAMK2G) [%] | %Inh (CAMK4) [%] | %Inh (CAMKK1) [%] | %Inh (CAMKK2) [%] | %Inh (CASK) [%] | %Inh (CDC2L1) [%]
1 | COCCOCCOc1cc2ncc3c4ccc(C#N)cc4[nH]c3c2cc1OC | 35 | 0 | 18 | 0 | 12 | 0 | 96.7 | 14 | 25 | 1 | 26 | 85 | 57 | 87 | 72 | 0 | 83 | 63 | 8 | 0
2 | COc1cc(Nc2ncc3c(C)nc(-c4cc5ccccc5[nH]4)n3n2)cc(OC)c1OC [GW869516] | 25 | 0 | 36 | 0 | 14 | 0 | 0 | 0 | 8 | 0 | 19 | 1 | 8 | 6 | 1 | 0 | 13 | 9 | 0 | 5
3 | O=c1[nH]cc(-c2ccc(N3CCOCC3)cc2)c2sc(-c3cn[nH]c3)cc12 [GSK2276055] | 11 | 35 | 0 | 0 | 0 | 0 | 0 | 5 | 29 | 12 | 31 | 2 | 2 | 18 | 25 | 0 | 29 | 22 | 15 | 4
4 | CCn1c(-c2nonc2N)nc2c(C#CC(C)(C)O)nc(OC[C@H](N)c3ccccc3)cc21 [GSK943949] | 2 | 42 | 0 | 0 | 50 | 0 | 13 | 0 | 10 | 0 | 0 | 0 | 0 | 0 | 0 | 0 | 0 | 0 | 25 | 0
5 | COC(=O)Nc1nc2cc(Oc3ccc(NC(=O)Nc4cc(C(F)(F)F)ccc4F)cn3)ccc2[nH]1.Cl.Cl [GW681170] | 5 | 73 | 0 | 0 | 0 | 0 | 3 | 28 | 12 | 44 | 17 | 0 | 0 | 42 | 57 | 0 | 49 | 59 | 0 | 0
6 | CN1CCN(Cc2cccc(-c3ccc4c(Nc5ccc(Oc6ccccc6)cc5)ccnc4c3)c2)CC1 [GW578342] | 20 | 0 | 90.2 | 0 | 1 | 90.8 | 35 | 10 | 7 | 0 | 27 | 1 | 0 | 5 | 10 | 0 | 0 | 0 | 1 | 0
7 | Cc1cccc(Nc2nc(N[C@H]3CCNC3)ncc2C(N)=O)c1.Cl [GSK2197149] | 16 | 4 | 7 | 0 | 0 | 0 | 44 | 68 | 55 | 8 | 41 | 0 | 0 | 6 | 18 | 0 | 2 | 17 | 0 | 73
